The record followed here is PubChem BioAssay (Tox21).

Results filed as inconclusive are left out. A call without a number means that no potency is given here. A structure can be active in one record and inactive in another. Active and inactive are the calls of the source. Calls follow the shape of the full dose curve. Square brackets hold non-standard residues; d marks the D form. Peptide text beside a SMILES is read from it. * marks the point of attachment. Sta = CC(C)C[C@H](N)[C@@H](O)CC(=O)O; Isovaleryl = CC(C)CC(=O)*
Potency is read from the fitted curve at half-maximal effect.

The target in the assay is 5-hydroxytryptamine receptor 2A (Homo sapiens) (UniProt P28223). The assay can be described thus: 5-hydroxytryptamine receptor 2A (HTR2A) small molecule antagonists, cell-based qHTS assay (AID 1963586). Also: nearly all actives have a fitted effect of over 45% in size. Conditions: HTR2A-CHO cells, DOI-induced calcium flux, fluorescence; series mostly up to 61.5 µM. The source says: National Center for Advancing Translational Sciences [NCATS]
5-hydroxytryptamine receptor 2A (Homo sapiens), sequence (P28223 whole entry, looked up): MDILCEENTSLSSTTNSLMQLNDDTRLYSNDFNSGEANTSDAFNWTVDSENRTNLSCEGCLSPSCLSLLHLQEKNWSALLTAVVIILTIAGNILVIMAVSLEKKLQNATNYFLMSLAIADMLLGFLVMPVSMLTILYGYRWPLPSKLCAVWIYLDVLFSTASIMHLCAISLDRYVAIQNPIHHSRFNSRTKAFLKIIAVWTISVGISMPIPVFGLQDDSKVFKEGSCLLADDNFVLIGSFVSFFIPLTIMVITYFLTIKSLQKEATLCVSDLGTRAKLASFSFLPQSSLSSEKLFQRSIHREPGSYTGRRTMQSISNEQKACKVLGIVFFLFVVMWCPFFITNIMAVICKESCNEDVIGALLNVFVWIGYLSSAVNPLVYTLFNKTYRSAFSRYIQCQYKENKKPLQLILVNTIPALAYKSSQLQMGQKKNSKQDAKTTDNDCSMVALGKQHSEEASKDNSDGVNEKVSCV
Division of Preclinical Innovation [DPI]
U.S. Environmental Protection Agency [EPA]
National Institutes of Environmental Health Sciences [NIEHS]
National Toxicology Program [NTP]
U.S. Food and Drug Administration [FDA]
The HTR2A receptor is a subtype of the 5-HT2 receptor that belongs to the serotonin receptor family and is a G protein-coupled receptor (GPCR). The HTR2A-CHO cell line stably expressing human 5-hydroxytryptamine receptor 2A (HTR2A) can be used for screening antagonists of interactions between 5-HT2 and its ligands. The HTR2A-CHO calcium flux assay is a homogeneous fluorescence-based assay for detecting the intracellular calcium level using FDSS kinetic plate reader system.
Tox21 Assay Protocol Summary:
HTR2A-CHO cells were dispensed at 2000 cells/3uL/well in 1536-well black-clear bottom plates using a Multidrop Dispenser. After the assay plates were incubated at a 37 C/5% CO2 incubator for 18 h, 3 uL of Dye Loading Buffer was transferred to the assay plate by a Flying Reagent Dispenser. The assay plates were incubated at 37 C for 1h. For antagonist mode, 23 nL of compounds dissolved in DMSO, positive controls or DMSO only was transferred to the assay plate by a pin tool. After 5 min incubation at room temperature, 1.5 uL of 4-Iodo-2,5-dimethoxy-alpha-methylbenzeneethanamine hydrochloride (DOI) at 4nM was added to each well. The fluorescence intensity in the plates was measured using FDSS 7000EX kinetic plate reader for 3 min at 1 sec intervals.
`CCc1ccccc1N`: the Potency result was “inactive”.

As for `CC(O)C(=O)[O][Hg][c]1ccccc1` (stereo not given), the Potency entry is “inactive”.

Regarding `CCCCCCCCCCCCCCC(Br)C(=O)O` (stereo not given), the Potency entry was “inactive”. Consider `O=[N+]([O-])c1ccc2c3c(cccc13)CC2`, for which the Potency entry was “inactive”. Turning to `CCOP(=S)(NC(C)C)Oc1ccccc1C(=O)OC(C)C` (stereo not given), the Potency result is “inactive”. With `O=[N+]([O-])C(Br)Br` the figure was 37.6 µM (active); with `COc1cccc2c1cc([N+](=O)[O-])c1c(C(=O)O)cc3c(c12)OCO3`, “inactive”; with `CCC1(c2ccccc2)C(=O)N(COC)C(=O)N(COC)C1=O`, “inactive”.

For `O=[N+]([O-])c1cccc(CCl)c1`, the Potency entry was “inactive”.

For the compound `CCOc1ccc(C(C)(C)COCc2cccc(Oc3ccccc3)c2)cc1`, the Potency result is “inactive”. With `BrCC(Br)(Br)Br`, the Potency entry was “inactive”. With `[CH3][Hg][Cl]` the entry was “inactive”. For `CON(C)C(=O)Nc1ccc(Br)c(Cl)c1`, the Potency entry is “inactive”. The result for `Cc1nc(N(C)C)nc(OC(=O)N(C)C)c1C` reads “inactive”; that for `NC(=O)c1ccc(N)nc1`, “inactive”. On to `N#CC(CCc1ccc(Cl)cc1)(Cn1cncn1)c1ccccc1` (stereo not given), for which the Potency result is “inactive”. With `BrC(Br)C(Br)(Br)Br` the entry was “inactive”; with `CC(C)(C)C(O)/C(=C\c1ccc(Cl)cc1Cl)n1cncn1` (stereo not given), “inactive”. Consider `NC(=O)CI`, for which the Potency result was “inactive”. The result for `NC(=O)C(Cl)(Cl)Cl` reads “inactive”.

In the case of `CCNS(=O)(=O)C(F)(F)C(F)(F)C(F)(F)C(F)(F)C(F)(F)C(F)(F)C(F)(F)C(F)(F)F`, the Potency result was “inactive”.

With `NCCc1cc(O)c(O)cc1O`, the Potency was 18.3 µM (active). Consider `CCOC(C(=O)OCCN(C)C)(c1ccccc1)c1ccccc1`, for which the Potency entry is “inactive”. As to `NC(=S)C(N)=S`, the Potency entry is “inactive”. In the case of `CCc1nn(C)c(C(=O)NCc2ccc(C(C)(C)C)cc2)c1Cl`, the Potency result was “inactive”. Take `CN(C)C(=O)Nc1cccc(OC(=O)NC(C)(C)C)c1`: the Potency entry is “inactive”. The result for `CC(C)(N)Cc1ccc(Cl)cc1` reads “inactive”; that for `CC(C)(OO)c1ccccc1`, “inactive”. Turning to `CC(C)NCC(O)c1ccc([N+](=O)[O-])cc1` (stereo not given), the Potency entry is “inactive”. Turning to `CCC/C(=N\OCC)C1=C(O)CC(CC(C)SCC)CC1=O` (stereo not given), the Potency result was “inactive”. The result for `CC(C)(c1ccccc1)c1ccc(O)cc1` reads 33.2 µM (active) and inactive; that for `O=NN1CCNCC1`, “inactive”. For `CCOP(=O)(Sc1ccccc1)Sc1ccccc1`, the Potency entry was “inactive”. The result for `CC(Oc1ccc(Oc2ncc(C(F)(F)F)cc2Cl)cc1)C(=O)O` (stereo not given) reads “inactive”; that for `CSC(C)(C)/C=N/O`, “inactive”. Turning to `CC(C)CC(=O)N[C@H](C(=O)N[C@H](C(=O)N[C@@H](CC(C)C)[C@@H](O)CC(=O)N[C@@H](C)C(=O)N[C@@H](CC(C)C)[C@@H](O)CC(=O)O)C(C)C)C(C)C` (Isovaleryl-VV[Sta]A[Sta]-OH), the Potency result was “inactive”. Regarding `O=C1C(Cl)C(CCl)CN1c1cccc(C(F)(F)F)c1` (stereo not given), the Potency result was “inactive”. Take `CCSC(=O)N(CC)C1CCCCC1`: the Potency entry is “inactive”. With `CC(C)(C)c1ccc(OP(=O)(Oc2ccccc2)Oc2ccccc2)cc1` the figure was 8.45 µM (active); with `OCCBr`, “inactive”.
